From PubChem BioAssay
Where “and” joins values, the source holds several entries; their conditions need not be identical. Identical values can stand only once. Records with an inconclusive call do not appear. More than one record can exist for a structure, and the calls need not agree. Calls of active or inactive are those of the source.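 The calls were made as follows, unless noted: active = normalized viability below 100% at a tested concentration; inactive = the rest.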

Columns and labels:
[1] = compounds altering viability of human ES cells (AID 493140; call rule not given here;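 also: cells exposed to compounds for four days before counting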); conditions: human embryonic stem cell survival screen; stronger effect = higher value
[2] = P. berghei load reduction in hepatocytes – cell-based, HepG2, luciferase luminescence, HepG2 viability, primary screen (AID 624349; in the data active = parasite load remaining mostly below about 12%, no sharp cut-off; inactive = mostly above about 10%;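 also: 100% = mean of DMSO negative control wells on the same plate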); conditions: P. berghei liver stage in HepG2, luciferase luminescence, concentration not given here; parasite load remaining: stronger effect = lower value; viability: measured here: HepG2 viability without parasites
[3] = tested on: Hepatitis C virus NS3 helicase; experiment: blockers of NS3h binding to ssDNA – biochemical, fluorescence polarization, LOPAC1280 library, primary screen (AID 687035; in the data active = inhibition above about 37%); conditions: Purified HCV NS3 helicase, Cy5-dT15 ssDNA binding fluorescence polarization; stronger effect = higher value; concentration not given here
[4] = compounds altering Cy5-DNA-NS3h complex signal – biochemical, LOPAC1280, artefact control for HCV NS3 helicase inhibitor project (AID 687037; call rule not given here); conditions: Cy5-DNA-NS3h complex fluorescence interference counterscreen
[5] = tested on: Aerobactin synthetase IucA (Klebsiella pneumoniae); experiment: inhibition of K. pneumoniae IucA enzyme – biochemical, Tocris library, absorbance (AID 1345561; call rule not given here;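 also: 100% = enzyme without compound and 0% = no enzyme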); conditions: purified IucA enzyme assay, absorbance (OD) read-out; stronger effect = lower value;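 tested at 8 µM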
[6] = viability loss with induced miR-34 in A549 – imaging, A549 dox-inducible miR-34, nuclei and caspase counts, primary screen (AID 1347080;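 active = compounds whose cell count with miR-34 switched on is under 0.7 times the count with it off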); conditions: A549 miR-34 inducible, Hoechst nuclei count, 48 h
[7] = chitosan synthesis blockers in C. neoformans – flow cytometry, Cibacron Brilliant Red staining (AID 1347148; call rule not given here;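 also: compound exposure lasted three days at 37 degrees C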); conditions: Cryptococcus neoformans chitosan, stronger effect = lower value; at 10 µM unless noted
[8] = compounds altering HSF1 focus formation in cells – imaging, Selleck Cancer Library (AID 1347162; in the data active = plate-normalised HSF1 focus index below about 0.46); conditions: human cells, HSF1 nuclear foci imaging, at 10 µM; SSMD: measured here: HSF1 foci SSMD mean; cell count: measured here: cell number; plate-normalised HSF1 focus index: stronger effect = lower value
[9] = blockers of cellular phospholipid synthesis – cell-based, LOPAC library, screen 4, primary screen (AID 1347384; call rule not given here); conditions: animal cells, phospholipid biosynthesis inhibition screen; at 10 µM
[10] = drug combination growth inhibition, ovarian cancer – cell-based, oncology-focused library, rucaparib conditional, profiling panel (AID 1508598); conditions: patient-derived ovarian cancer cells, CellTiter-Glo viability, 144 h, stronger effect = lower value
[11] = galactose survival enhancers in mitochondrial complex I cybrids – cell-based, galactose medium, ATP luminescence, primary screen (AID 1645843;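 active = z-score of at least 1.8 in each of two replicates, scored against plate mean and spread of sample wells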;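 also: positive z means more ATP and so rescue of galactose-driven cybrid death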); conditions: complex I mutant cybrid cells, 72 h, stronger effect = higher value
[12] = compounds altering circadian rhythm period length – cell-based, LOPAC library, luminescence reporter (AID 2774; call rule not given here;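 also: values are relative to mean of DMSO wells on each plate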); conditions: circadian reporter cells, at 7 µM, actives lie on both sides
[13] = viability loss in pontine glioma line – cell-based, SU-DIPG-IV, MIPE4.0, CellTiter-Glo, qHTS, dose response (AID 1347063; cut-off not given, nearly all actives have AC50 up to about 30 µM;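 also: compound exposure lasted 48 hours before the viability readout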); conditions: CellTiter-Glo ATP luminescence
[14] = growth inhibition of DIPG cells – cell-based, MIPE5.0 library, qHTS (AID 1347068; cut-off not given, nearly all actives have IC50 up to about 30 µM;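 as to IC50: cells exposed to compound for 48 hours before viability readout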); conditions: SU-DIPG-XXV viability
[15] = viability loss in pontine glioma line – cell-based, JHH-DIPG-1, MIPE4.0, CellTiter-Glo, qHTS, dose response (AID 1347062; cut-off not given, nearly all actives have AC50 up to about 27 µM;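 as to AC50: cells exposed to compound for two days before readout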); conditions: JHH-DIPG-1 viability, CellTiter-Glo ATP luminescence
[16] = MELAS cybrid and Rieske KO viability enhancers – cell-based, MELAS cybrids, Rieske KO mouse fibroblasts, CellTiter-Glo, primary screen (AID 1508586;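 active = mean z-score across replicates of 1.96 or higher in either the MELAS or the Rieske mutant cell line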;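 also: z relative to plate mean and SD of compound and empty wells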); conditions: low glucose
[17] = stronger effect = lower value, cell number ratio, induced over uninduced
[18] = measured here: relative caspase fold change +Dox/-Dox
[19] = measured here: total cells with miR-34 induction, stronger effect = lower value
[20] = measured here: total cells without miR-34 induction
[21] = at 0.000305 µM, OCI-C5x cells, with rucaparib 10 µM, 100% = cells with rucaparib alone
[22] = at 0.000305 µM, OCI-C5x cells, without rucaparib
[23] = at 0.000305 µM, OCI-P5x cells, with rucaparib 20 µM, 100% = cells with rucaparib alone
[24] = at 0.000305 µM, OCI-P5x cells, without rucaparib
[25] = at 0.00122 µM, OCI-C5x cells, with rucaparib 10 µM, 100% = cells with rucaparib alone
[26] = at 0.00122 µM, OCI-C5x cells, without rucaparib
[27] = at 0.00122 µM, OCI-P5x cells, with rucaparib 20 µM, 100% = cells with rucaparib alone
[28] = at 0.00122 µM, OCI-P5x cells, without rucaparib
[29] = at 0.00488 µM, OCI-C5x cells, with rucaparib 10 µM, 100% = cells with rucaparib alone
[30] = at 0.00488 µM, OCI-C5x cells, without rucaparib
[31] = at 0.00488 µM, OCI-P5x cells, with rucaparib 20 µM, 100% = cells with rucaparib alone
[32] = at 0.00488 µM, OCI-P5x cells, without rucaparib
[33] = at 0.0195 µM, OCI-C5x cells, with rucaparib 10 µM, 100% = cells with rucaparib alone
[34] = at 0.0195 µM, OCI-C5x cells, without rucaparib
[35] = at 0.0195 µM, OCI-P5x cells, with rucaparib 20 µM, 100% = cells with rucaparib alone
[36] = at 0.0195 µM, OCI-P5x cells, without rucaparib
[37] = at 0.0781 µM, OCI-C5x cells, with rucaparib 10 µM, 100% = cells with rucaparib alone
[38] = at 0.0781 µM, OCI-C5x cells, without rucaparib
[39] = at 0.0781 µM, OCI-P5x cells, with rucaparib 20 µM, 100% = cells with rucaparib alone
[40] = at 0.0781 µM, OCI-P5x cells, without rucaparib
[41] = at 0.313 µM, OCI-C5x cells, with rucaparib 10 µM, 100% = cells with rucaparib alone
[42] = at 0.313 µM, OCI-C5x cells, without rucaparib
[43] = at 0.313 µM, OCI-P5x cells, with rucaparib 20 µM, 100% = cells with rucaparib alone
[44] = at 0.313 µM, OCI-P5x cells, without rucaparib
[45] = at 1.25 µM, OCI-C5x cells, with rucaparib 10 µM, 100% = cells with rucaparib alone
[46] = at 1.25 µM, OCI-C5x cells, without rucaparib
[47] = at 1.25 µM, OCI-P5x cells, with rucaparib 20 µM, 100% = cells with rucaparib alone
[48] = at 1.25 µM, OCI-P5x cells, without rucaparib
[49] = at 5 µM, OCI-C5x cells, with rucaparib 10 µM, 100% = cells with rucaparib alone
[50] = at 5 µM, OCI-C5x cells, without rucaparib
[51] = at 5 µM, OCI-P5x cells, with rucaparib 20 µM, 100% = cells with rucaparib alone
[52] = at 5 µM, OCI-P5x cells, without rucaparib
[53] = MELAS cybrid survival, CellTiter-Glo 48 h, stronger effect = higher value
[54] = Rieske KO mouse fibroblast survival, CellTiter-Glo 72 h

Cc1ccc(S(=O)(=O)/C=C/C#N)cc1
survival [1]: 9.17 (inactive)
parasite load remaining [2]: 28.8% (inactive)
viability [2]: 155%
inhibition [3]: 0% (inactive)
fluorescence ratio (interference) [4]: 1 (inactive)
remaining activity [5]: 118% (inactive)
fold change [6, 17]: 1.22 (inactive) and 0.866 (inactive) and 0.568 (active)
fold change [6, 18]: 0.97 and 2.14 and 4.02
cell count [6, 19]: 1120 and 1020 and 904
cell count [6, 20]: 923 and 1180 and 1590
fold fluorescence [7]: 8.49 [at 241.3 µM] (inactive)
SSMD [8]: -10.4
cell count [8]: 6840
plate-normalised HSF1 focus index [8]: 0.628 (inactive)
outcome [9]: inactive
viability [10, 21]: 105% (inactive)
viability [10, 22]: 97.6% (active)
viability [10, 23]: 97.8% (active)
viability [10, 24]: 102% (inactive)
viability [10, 25]: 116% (inactive)
viability [10, 26]: 111% (inactive)
viability [10, 27]: 98.6% (active)
viability [10, 28]: 106% (inactive)
viability [10, 29]: 116% (inactive)
viability [10, 30]: 123% (inactive)
viability [10, 31]: 94.4% (active)
viability [10, 32]: 105% (inactive)
viability [10, 33]: 115% (inactive)
viability [10, 34]: 117% (inactive)
viability [10, 35]: 95.6% (active)
viability [10, 36]: 106% (inactive)
viability [10, 37]: 115% (inactive)
viability [10, 38]: 109% (inactive)
viability [10, 39]: 86.5% (active)
viability [10, 40]: 102% (inactive)
viability [10, 41]: 115% (inactive)
viability [10, 42]: 116% (inactive)
viability [10, 43]: 90.2% (active)
viability [10, 44]: 94.8% (active)
viability [10, 45]: 122% (inactive)
viability [10, 46]: 112% (inactive)
viability [10, 47]: 83.8% (active)
viability [10, 48]: 81.1% (active)
viability [10, 49]: 3.86% (active)
viability [10, 50]: 4.91% (active)
viability [10, 51]: 26.6% (active)
viability [10, 52]: 2.37% (active)
z-score [11]: -1.38 (inactive) and -1.04 (inactive)

O=S(=O)(NCCNC/C=C/c1ccc(Br)cc1)c1cccc2cnccc12
period change [12]: -0.05 h (inactive)
survival [1]: 202 (active)
parasite load remaining [2]: 26.7% (inactive)
viability [2]: 66.5%
remaining activity [5]: 114% (inactive)
AC50 [13]: 16.6 µM (active)
outcome [14]: inactive
fold change [6, 17]: 0.909 (inactive) and 1.06 (inactive)
fold change [6, 18]: 1.15 and 1.08
cell count [6, 19]: 2930 and 6810
cell count [6, 20]: 3220 and 6450
fold fluorescence [7]: 7.62 [at 112 µM] (inactive)
z-score [11]: -0.61 (inactive)

CC(C)(Sc1ccc(CCN(CCCCC2CCCCC2)C(=O)NC2CCCCC2)cc1)C(=O)O
period change [12]: -0.015 h (inactive)
inhibition [3]: 3% (inactive)
fluorescence ratio (interference) [4]: 1 (inactive)
remaining activity [5]: 122% (inactive)
outcome [15]: inactive
outcome [14]: inactive
fold change [6, 17]: 0.945 (inactive) and 0.954 (inactive) and 0.926 (inactive)
fold change [6, 18]: 1.38 and 0.651 and 0.687
cell count [6, 19]: 8520 and 5920 and 7310
cell count [6, 20]: 9020 and 6210 and 7900
outcome [9]: inactive
z-score [11]: 0.62 (inactive) and 1.14 (inactive)

CC(C)(C)/[N+]([O-])=C/c1ccc(S(=O)(=O)O)cc1S(=O)(=O)O
remaining activity [5]: 104% (inactive)
outcome [15]: inactive
outcome [13]: inactive
fold change [6, 17]: 1.35 (inactive)
fold change [6, 18]: 1.12
cell count [6, 19]: 7460
cell count [6, 20]: 5520
z-score [11]: 2.67 (inactive)

O=C(c1ccc(Nc2nccc(-c3cc4ccccc4s3)n2)cc1)N1CCC(N2CCCC2)CC1
parasite load remaining [2]: 27.7% (inactive)
viability [2]: 86.2%
remaining activity [5]: 98.9% (inactive)
AC50 [15]: 18.7 µM (active)
AC50 [13]: 8.33 µM (active)
IC50 [14]: 9.34 µM (active)
fold change [6, 17]: 1.04 (inactive) and 1.02 (inactive)
fold change [6, 18]: 0.636 and 0.577
cell count [6, 19]: 3590 and 394
cell count [6, 20]: 3460 and 385
z-score [16, 53]: -0.0984 (inactive)
z-score [16, 54]: 0.125
z-score [11]: -0.705 (inactive)

CCOC(=O)C(C)Oc1cccc2c(=O)n(CC(=O)Nc3ccc4c(c3)OCCO4)ccc12 (stereo not drawn)
inhibition [3]: -3% (inactive)
fluorescence ratio (interference) [4]: 1 (inactive)
remaining activity [5]: 96.6% (inactive)
outcome [15]: inactive
outcome [13]: inactive
outcome [14]: inactive
fold change [6, 17]: 0.916 (inactive) and 0.854 (inactive)
fold change [6, 18]: 0.783 and 1.31
cell count [6, 19]: 8970 and 6830
cell count [6, 20]: 9800 and 8000
SSMD [8]: 0.942
cell count [8]: 6920
plate-normalised HSF1 focus index [8]: 1.06 (inactive)
z-score [11]: 0.675 (inactive) and 0.45 (inactive)

O=C(O)Cc1cccc(OCCCN(Cc2cccc(C(F)(F)F)c2Cl)CC(c2ccccc2)c2ccccc2)c1
remaining activity [5]: 110% (inactive)
outcome [15]: inactive
AC50 [13]: 20.9 µM (active)
fold change [6, 17]: 0.882 (inactive) and 1.33 (inactive)
fold change [6, 18]: 0.748 and 1.3
cell count [6, 19]: 7570 and 3160
cell count [6, 20]: 8580 and 2370
SSMD [8]: 0.414
cell count [8]: 6290
plate-normalised HSF1 focus index [8]: 1.02 (inactive)
z-score [16, 53]: -0.168 (inactive)
z-score [16, 54]: -0.731
viability [10, 21]: 118% (inactive)
viability [10, 22]: 117% (inactive)
viability [10, 23]: 107% (inactive)
viability [10, 24]: 111% (inactive)
viability [10, 25]: 118% (inactive)
viability [10, 26]: 129% (inactive)
viability [10, 27]: 108% (inactive)
viability [10, 28]: 95.8% (active)
viability [10, 29]: 115% (inactive)
viability [10, 30]: 125% (inactive)
viability [10, 31]: 106% (inactive)
viability [10, 32]: 108% (inactive)
viability [10, 33]: 113% (inactive)
viability [10, 34]: 125% (inactive)
viability [10, 35]: 101% (inactive)
viability [10, 36]: 105% (inactive)
viability [10, 37]: 114% (inactive)
viability [10, 38]: 123% (inactive)
viability [10, 39]: 109% (inactive)
viability [10, 40]: 103% (inactive)
viability [10, 41]: 114% (inactive)
viability [10, 42]: 119% (inactive)
viability [10, 43]: 93.8% (active)
viability [10, 44]: 96.5% (active)
viability [10, 45]: 111% (inactive)
viability [10, 46]: 114% (inactive)
viability [10, 47]: 96.5% (active)
viability [10, 48]: 92.3% (active)
viability [10, 49]: 92.1% (active)
viability [10, 50]: 100% (inactive)
viability [10, 51]: 43.4% (active)
viability [10, 52]: 87.5% (active)
z-score [11]: -0.7 (inactive)
